From PubChem BioAssay (Tox21)
Results filed as inconclusive are left out. Activity calls are given as the source filed them. Unless noted, calls follow the shape of the full dose curve.

Legend:
[1] = Nuclear factor erythroid 2-related factor 2/antioxidant responsive element (Nrf2/ARE) small molecule agonists: qHTS cell viability counter screen in human keratinocytes (AID 1919968; active = well fitted curve in the direction sought with a large enough effect in the repeat runs; an effect the other way counts as inactive or inconclusive; also: nearly all actives have a fitted effect of over 55% in size)
How it was run: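 After a 5 h attachment period, ARE-reporter keratinocytes were dosed with compounds in DMSO and then cultured 23 h at 37 C. Cell viability came from CellTiter-Fluor signal read after a further 1 h.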

[2] = Nuclear factor erythroid 2-related factor 2/antioxidant responsive element (Nrf2/ARE) small molecule agonists: luciferase reporter gene qHTS assay in human keratinocytes (AID 1919969); also: nearly all actives have a fitted effect of over 35% in size
[3] = biological target: Gonadotropin-releasing hormone receptor (Homo sapiens) (UniProt P30968); test: Human gonadotropin-releasing hormone receptor (GnRHR) small molecule agonists, calcium flux assay in GnRHR-HEK293 cells (AID 1920063); also: nearly all actives have a fitted effect of over 35% in size
Chain of Gonadotropin-releasing hormone receptor (Homo sapiens) (P30968 whole entry, looked up): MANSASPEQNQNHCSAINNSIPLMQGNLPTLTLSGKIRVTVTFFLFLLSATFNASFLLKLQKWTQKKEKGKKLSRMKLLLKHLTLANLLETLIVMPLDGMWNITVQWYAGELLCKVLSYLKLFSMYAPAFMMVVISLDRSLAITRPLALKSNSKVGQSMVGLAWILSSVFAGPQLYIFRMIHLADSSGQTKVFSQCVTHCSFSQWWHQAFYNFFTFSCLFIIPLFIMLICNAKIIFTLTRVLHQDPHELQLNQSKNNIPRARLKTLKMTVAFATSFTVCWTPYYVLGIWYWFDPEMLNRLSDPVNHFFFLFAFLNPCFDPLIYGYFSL
How it was run: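 We seeded human GnRHR-expressing HEK293 cells for 18 hours, loaded them with calcium dye for an hour at 37 C, added test compounds, and recorded fluorescence intensity kinetically for three minutes.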

[4] = biological target: KiSS-1 receptor (Homo sapiens) (UniProt Q969F8); test: Human kisspeptin (KISS1R) small molecule agonists, calcium flux assay in KISS1R-HEK293 cells (AID 1920064; active = well fitted curve in the direction sought with a large enough effect in the repeat runs; an effect the other way counts as inactive or inconclusive)
Chain of KiSS-1 receptor (Homo sapiens) (Q969F8 whole entry, looked up): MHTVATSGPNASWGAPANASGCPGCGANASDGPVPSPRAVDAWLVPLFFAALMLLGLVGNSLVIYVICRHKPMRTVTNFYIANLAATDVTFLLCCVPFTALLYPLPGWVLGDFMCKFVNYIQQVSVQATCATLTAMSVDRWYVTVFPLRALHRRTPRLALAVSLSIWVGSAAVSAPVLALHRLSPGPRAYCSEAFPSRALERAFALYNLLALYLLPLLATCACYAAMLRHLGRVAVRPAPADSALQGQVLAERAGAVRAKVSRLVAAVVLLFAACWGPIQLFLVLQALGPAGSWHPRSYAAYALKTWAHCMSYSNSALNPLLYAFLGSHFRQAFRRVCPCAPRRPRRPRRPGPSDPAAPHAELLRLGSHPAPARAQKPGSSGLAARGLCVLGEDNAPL
How it was run: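 Kinetic calcium assay, 1 s sampling over 3 min at Ex/Em 480/540, in HEK293 cells engineered with human KISS1R; compounds delivered in DMSO after 1 h dye loading.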

[5] = G protein-coupled receptor (GPCR) small molecule agonists, calcium flux assay: HEK293 wild type cell line counter screen (AID 1920065)
How it was run: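 Calcium-sensitive dye, loaded 1 h at 37 C into cells cultured 18 h, reports compound-evoked calcium release as fluorescence (Ex/Em 480/540), measured over 3 min. Agonist mode; 15-point titrations, triplicate.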

[6] = p53 small molecule agonists, cell-based qHTS assay with human liver microsomes (AID 1963577);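 also: p53 response element beta-lactamase reporter cells with liver microsomes plus NADPH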
How it was run: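 Reporter activation was measured by LiveBLAzer fluorescence intensity in p53RE-bla cells, which had been exposed to compounds for 16 h at 37 C alongside 0.5 mg/mL human liver microsomes and 0.5 mg/mL NADPH (final concentrations).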

[7] = p53 small molecule agonists, cell-based qHTS assay with rat liver microsomes (AID 1963578)
How it was run: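 Compound in DMSO added to p53RE-bla cells 5 h post-plating; rat microsomes/NADPH 0.5 mg/mL final; 16 h, 37 C; LiveBLAzer 2 h RT.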

[8] = p53 small molecule agonists, cell-based qHTS assay with human liver microsomes: qHTS cell viability counter screen (AID 1963579); also: nearly all actives have a fitted effect of over 45% in size
How it was run: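 HLM-supplemented (0.5 mg/mL final) and NADPH-supplemented (0.5 mg/mL final) p53RE-bla cultures, 4,000 cells per well, were dosed with compounds in DMSO for 16 h at 37 C; luminescent ATP detection (CellTiter-Glo, 30 min, room temperature) quantified surviving cells.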

[9] = p53 small molecule agonists, cell-based qHTS assay with rat liver microsomes: qHTS cell viability counter screen (AID 1963580); also: nearly all actives have a fitted effect of over 45% in size
How it was run: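 Viability is assessed in parallel with the p53 reporter read: HCT-116 p53RE-bla cells receive compounds plus rat microsomes and NADPH (0.5 mg/mL final apiece), incubate 16 h at 37 C, and then CellTiter-Glo luminescence is recorded.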

[10] = p53 small molecule agonists, cell-based qHTS assay: qHTS cell viability counter screen (AID 1963581); also: nearly all actives have a fitted effect of over 45% in size
How it was run: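 Following 5 h attachment, HCT-116 p53RE-bla cells took up compound for 16 h at 37 C; the reporter was read with B/G FRET substrate (2 h RT), and viability then via CellTiter-Glo ATP luminescence.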

[11] = p53 small molecule agonists, cell-based qHTS assay (AID 1963582; active = well fitted activation curve with a large enough effect in the signal ratio in the repeat runs, not every such curve was filed as active; the % refers to the signal ratio)
How it was run: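 In this cell-based concentration-response screen, a p53 response element drives beta-lactamase; cells received DMSO-borne compounds after 5 h culture and were incubated a further 16 h before FRET substrate development.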

[12] = biological target: 5-hydroxytryptamine receptor 2A (Homo sapiens) (UniProt P28223); test: 5-hydroxytryptamine receptor 2A (HTR2A) small molecule antagonists, cell-based qHTS assay (AID 1963586); also: nearly all actives have a fitted effect of over 45% in size
Chain of 5-hydroxytryptamine receptor 2A (Homo sapiens) (P28223 whole entry, looked up): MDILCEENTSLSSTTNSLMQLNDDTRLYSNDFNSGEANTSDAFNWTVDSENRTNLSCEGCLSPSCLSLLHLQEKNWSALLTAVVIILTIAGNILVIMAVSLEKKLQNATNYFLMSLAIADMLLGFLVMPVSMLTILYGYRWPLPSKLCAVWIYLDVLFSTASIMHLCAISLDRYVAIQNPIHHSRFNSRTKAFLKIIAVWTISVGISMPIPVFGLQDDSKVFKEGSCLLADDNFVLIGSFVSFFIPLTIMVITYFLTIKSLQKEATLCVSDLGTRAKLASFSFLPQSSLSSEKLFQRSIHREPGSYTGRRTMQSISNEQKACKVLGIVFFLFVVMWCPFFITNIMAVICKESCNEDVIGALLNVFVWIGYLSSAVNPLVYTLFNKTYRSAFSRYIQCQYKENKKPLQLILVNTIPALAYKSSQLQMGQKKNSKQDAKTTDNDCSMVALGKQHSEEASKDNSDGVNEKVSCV
How it was run: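 Antagonist-mode intracellular calcium assay: DOI (4 nM) added after 5 min compound pre-incubation at room temperature to dye-loaded HTR2A-CHO cells. Fluorescence followed for 3 min, sampled every second.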

[13] = biological target: 5-hydroxytryptamine receptor 2A (Homo sapiens) (UniProt P28223); test: 5-hydroxytryptamine receptor 2A (HTR2A) small molecule agonists, cell-based qHTS assay (AID 1963587); also: nearly all actives have a fitted effect of over 30% in size
How it was run: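 CHO cells stably expressing human HTR2A, plated 18 h, loaded with calcium dye 1 h at 37 C. Agonist mode: compounds added and intracellular calcium fluorescence recorded kinetically for 2 min at 1 sec intervals.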

[14] = biological target: Muscarinic acetylcholine receptor M1 (Homo sapiens) (UniProt P11229); test: Cholinergic receptor muscarinic 1 (CHRM1) small molecule antagonists, cell-based qHTS assay (AID 1963588); also: nearly all actives have a fitted effect of over 40% in size; also: potency is read from the fitted curve at half-maximal effect
Chain of Muscarinic acetylcholine receptor M1 (Homo sapiens) (P11229 whole entry, looked up): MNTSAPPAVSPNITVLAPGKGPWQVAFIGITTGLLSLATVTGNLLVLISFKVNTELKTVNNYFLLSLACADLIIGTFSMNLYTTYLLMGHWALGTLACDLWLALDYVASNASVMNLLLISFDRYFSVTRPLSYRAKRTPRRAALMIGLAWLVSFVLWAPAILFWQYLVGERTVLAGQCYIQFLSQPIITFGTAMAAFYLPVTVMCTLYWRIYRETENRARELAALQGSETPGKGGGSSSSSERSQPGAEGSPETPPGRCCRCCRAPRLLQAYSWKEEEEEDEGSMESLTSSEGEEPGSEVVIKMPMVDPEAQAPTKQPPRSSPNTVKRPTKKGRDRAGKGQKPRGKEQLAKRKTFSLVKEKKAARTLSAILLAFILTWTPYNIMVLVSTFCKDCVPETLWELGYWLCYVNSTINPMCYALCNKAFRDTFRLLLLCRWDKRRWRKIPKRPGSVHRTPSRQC
How it was run: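 CHRM1-CHO calcium-flux assay, antagonist mode. Cells were seeded 18 h, dye-loaded 1 h at 37 C and given compound for 5 min at RT, then acetylcholine was added at 50nM. FDSS fluorescence was read 3 min; 15 concentrations, three runs.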

[15] = biological target: Muscarinic acetylcholine receptor M1 (Homo sapiens) (UniProt P11229); test: Cholinergic receptor muscarinic 1 (CHRM1) small molecule agonists, cell-based qHTS assay (AID 1963589); also: nearly all actives have a fitted effect of over 35% in size
How it was run: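 Measures agonist-induced intracellular calcium rise. Stable human CHRM1 CHO line, 1 h dye load at 37 C, compounds from DMSO, kinetic fluorescence read.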

[16] = cAMP Responsive Elements (CRE) small molecule agonists, cell-based qHTS assay (AID 1963590)
How it was run: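 A CRE-responsive beta-lactamase reporter in HEK 293T cells was used. Treatment ran 3 h at 37 C; detection used LiveBLAzer B/G FRET substrate for 2 h at room temperature.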

[17] = cAMP Responsive Elements (CRE) small molecule antagonists, cell-based qHTS assay (AID 1963591; active = well fitted inhibition curve with a large enough effect in the signal ratio in the repeat runs, not every such curve was filed as active; the % refers to the signal ratio)
How it was run: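 HEK293T cells carrying a CRE-driven beta-lactamase reporter receive compound and NKH477 (0.25 uM final) for 3 h. Fluorescence from LiveBLAzer B/G FRET substrate is read after 2 h at room temperature.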

[18] = biological target: Beta-2 adrenergic receptor (Homo sapiens) (UniProt P07550); test: Adrenergic beta2 receptor (ADRB2) small molecule antagonists, cell-based qHTS assay (AID 1963592); also: series mostly up to about 92 µM; nearly all actives have a fitted effect of over 50% in size
Chain of Beta-2 adrenergic receptor (Homo sapiens) (P07550 whole entry, looked up): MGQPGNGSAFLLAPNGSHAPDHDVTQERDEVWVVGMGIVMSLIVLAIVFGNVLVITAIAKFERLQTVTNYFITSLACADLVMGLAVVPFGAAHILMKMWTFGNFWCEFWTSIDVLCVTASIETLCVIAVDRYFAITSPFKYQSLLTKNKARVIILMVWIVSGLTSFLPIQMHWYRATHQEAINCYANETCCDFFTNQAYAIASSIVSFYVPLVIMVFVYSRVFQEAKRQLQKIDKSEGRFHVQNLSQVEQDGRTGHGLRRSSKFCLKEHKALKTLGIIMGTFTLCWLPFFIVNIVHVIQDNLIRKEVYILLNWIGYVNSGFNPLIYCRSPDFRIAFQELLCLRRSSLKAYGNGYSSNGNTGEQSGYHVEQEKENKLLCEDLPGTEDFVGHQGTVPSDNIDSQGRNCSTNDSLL
How it was run: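 Cells (CHO, stable ADRB2 overexpression) incubated 18-20hr at 37C; compounds added from DMSO; agonist mix (1nM isoproterenol, 100uM IBMX, 25uM Ro-20-1724) added; 0.5hr RT; d2-cAMP and anti-cAMP-cryptate added; 1hr RT; 665/615 nm read.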

[19] = biological target: D(2) dopamine receptor (Homo sapiens) (UniProt P14416); test: Dopamine D2 receptor (DRD2) small molecule agonists, cell-based qHTS assay (AID 1963594); also: nearly all actives have a fitted effect of over 35% in size
Chain of D(2) dopamine receptor (Homo sapiens) (P14416 whole entry, looked up): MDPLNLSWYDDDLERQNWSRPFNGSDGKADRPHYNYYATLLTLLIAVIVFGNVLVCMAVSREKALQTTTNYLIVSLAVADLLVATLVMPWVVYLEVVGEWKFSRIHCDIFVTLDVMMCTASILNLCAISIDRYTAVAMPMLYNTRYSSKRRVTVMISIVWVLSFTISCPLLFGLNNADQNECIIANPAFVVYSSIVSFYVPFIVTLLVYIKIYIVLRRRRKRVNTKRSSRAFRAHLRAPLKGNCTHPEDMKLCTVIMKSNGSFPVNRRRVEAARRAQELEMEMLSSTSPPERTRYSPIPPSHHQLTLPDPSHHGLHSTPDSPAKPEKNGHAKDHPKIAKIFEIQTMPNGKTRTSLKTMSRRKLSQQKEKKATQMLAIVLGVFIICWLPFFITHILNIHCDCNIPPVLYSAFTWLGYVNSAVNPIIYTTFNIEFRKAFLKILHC
How it was run: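 HEK293 cells stably expressing human DRD2, pre-treated with PDE inhibitor Ro20-1724 (0.1 mM final) and compound 10 min at room temperature, then stimulated with NKH477 (200nM […]) for 30 min. cAMP read by HTRF (665/620 nm).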

[20] = biological target: D(2) dopamine receptor (Homo sapiens) (UniProt P14416); test: Dopamine D2 receptor (DRD2) small molecule antagonists, cell-based qHTS assay (AID 1963595; active = well fitted inhibition curve with a large enough effect in the signal ratio in the repeat runs, with a control signal flat; the % refers to the signal ratio)
How it was run: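 In this cell-based antagonist screen, compounds act for 10 min at room temperature before a 30 min challenge with 12 nM quinpirole and 200 nM NKH477. cAMP is quantified by HTRF competition in DRD2-HEK293 cells containing 0.1 mM Ro20-1724.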

Measured: Potency

COC(=O)c1ccc(C)cc1
inactive: all assays above

NCCN
not listed: [19]
inactive: all other assays above

CCCCOC(=O)CCCCCCCCC(=O)OCCCC
inactive: all assays above

NC(=O)/N=N/C(N)=O
inactive: all assays above

ClC/C=C/CCl
inactive: all assays above

CC1(C)CC(N=C=O)CC(C)(CN=C=O)C1 (configuration not stated)
active: [14] 17 µM
inactive: all other assays above

CC(=O)CC(C)(C)O
inactive: all assays above

NS(=O)(=O)O
not listed: [17] | [20]
inactive: all other assays above

CCCCNS(=O)(=O)c1ccccc1
not listed: [16]
inactive: all other assays above

CCCCC(CC)CO (configuration not stated)
not listed: [16]
inactive: all other assays above

CC(=O)OC(C)(C)C1CC=C(C)CC1 (configuration not stated)
not listed: [16]
inactive: all other assays above

N[C@@H](Cc1cc(I)c(Oc2cc(I)c(O)c(I)c2)c(I)c1)C(=O)O
not listed: [16]
inactive: all other assays above

OB(O)O
not listed: [17]
inactive: all other assays above

O=S(=O)(O)c1ccc(O)cc1
inactive: all assays above

COC(=O)CCCC(=O)OC
inactive: all assays above

CC(O)COCC(C)O (configuration not stated)
inactive: all assays above
